Among the data in PubChem BioAssay AID1224862 (National Center for Advancing Translational Sciences (NCATS), 2016) are Potency values, retold here.

SMILES strings stand for the structures. Inconclusive results are not listed. Where a call stands in place of a potency, no number is given. Calls of active or inactive are those of the source. Calls follow the shape of the dose curve; as a rule, active = well fitted cell-killing curve with a large enough effect; inconclusive = small, poorly fitted or top-dose-only effect, or effect the other way; inactive = flat fitted curve, though single readings scatter.

The experiment can be described thus: Compound cytotoxicity measured by an ATP content assay as a counter-screen for lead compounds in human astrocytoma cell line (SNB-19). The settings on record: SNB-19 astrocytoma viability, ATP luminescence; series mostly up to 46.1 µM. Here is the method:
National Center for Advancing Translational Sciences [NCATS] Johns Hopkins University School of Medicine Florida State University Assay Overview: Many compounds can cause cytotoxicity at high compound concentrations. […] The compound cytotoxicity may also cause side effects or toxicity in human. Thus, the compound cytotoxicity needs to be measured in each cell type and each compound incubation time - same as these in the compound screening assay. The compound cytotoxicity can be measured by cell viability assays such as the ATP content assay. We use an ATP content assay kit for cell viability measurement. It measures ATP content (level) in human astrocytoma cell line (SNB-19) using a luminescence readout that is proportional to viable cell numbers. Decrease in the luminescence signal after the compound treatment indicates reduced cell viability and cell death caused by compound treatment.
Assay Protocol Summary: The medium for SNB-19 cells is composed of RPMI 1640 (ATCC, Cat.# 30-2001), 10% fetal bovine serum (FBS) (GE healthcare Life Sciences, Cat.# SH30071.03), and 1% Pen/Strep (Gibco, Cat.# 15140-122). The ATP content assay kit (PerkinElmer, Cat.# 6016731) was used to determine cell viability. The reagent was reconstituted and prepared as described by the manufacturer. Cells were seeded in 384- or 1536-well assay plates and cultured at 37 C with 5% CO2 for 16 to 20 hours. The typical cell seeding density in the 1536-well plate assay is 250 cells/well in 3ul medium for SNB-19 cells in tissue culture treated plates. Compounds were added to cells and incubated for a specific time such as 6, 24, or 72 hours before addition of the reagent mixture of the ATP content assay kit at 1:1 ratio. After incubation at room temperature for 10 minutes, the luminescence intensity in assay plates was measured using a ViewLux plate reader (PerkinElmer). […] The percentage inhibitions of the decreased cell viability by small molecules were then calculated that indicate compound cytotoxicity.
In the case of `O=C1C=CC[C@@H]2[C@H]3CCCN4CCC[C@@H](CN12)[C@@H]34`, the Potency result was “inactive”.

As for `COc1cccc2c1C(=O)c1c(O)c3c(c(O)c1C2=O)C[C@@](O)(C(=O)CO)CC3OC1CC(N2CCOC(OC)C2)C(O)C(C)O1` (some centres undefined), the Potency result was “inactive”.

`Oc1ccc([C@H]2CNCc3c2ccc(O)c3O)cc1O`: the Potency entry was “inactive”.

As for `O=C1CCC[C@@H]2[C@H]3CCCN4CCC[C@@H](CN12)[C@@H]34`, the Potency entry is “inactive”.

For the molecule `CC(O)CN1CCN(CC(=O)[O-])CCN(CC(=O)[O-])CCN(CC(=O)[O-])CC1.[Gd+3]` (centres undefined), the Potency result was “inactive”.

In the case of `S=C(SSC(=S)N1CCCCC1)N1CCCCC1`, the Potency result is “inactive”.

For the molecule `CC(C)N[C@@H]1CCn2c(=O)[nH]c3cccc(c32)[C@@H]1O`, the Potency result is “inactive”.

Regarding `CC(C)[N+](C)(CCC(C(N)=O)(c1ccccc1)c1ccccc1)C(C)C`, the Potency entry is “inactive”.

Consider `CC(C)[C@H]1C(=O)N[C@H](CO)Cc2c[nH]c3cccc(c23)N1C`, for which the Potency entry is “inactive”.

Take `Cc1ccc([N+](=O)[O-])[c]2c1[O][Hg]2`: the Potency is 5.48 µM (active).

With `CN1CC[C@@]2(C)c3cc(OC(=O)Nc4ccccc4)ccc3N(C)[C@@H]12`, the Potency result is “inactive”.

For the molecule `CC[n+]1c(-c2ccccc2)c2cc(N)ccc2c2ccc(N)cc21`, the Potency result is “inactive”.

Regarding `O=S(=O)(CC1CS1)c1ccc(Oc2ccccc2)cc1` (centres undefined), the Potency result is “inactive”.

Take `COP(=S)(OC)SCN1C(=O)c2ccccc2C1=O`: the Potency result is “inactive”.
